In publication PMC5540273 (PLoS ONE, 2017) one finds Kd data, which are given here for 19 compounds.
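Note: kd values determined as follow-up on hits from a single-replicate KINOMEscan panel screen.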

In the first assay the test system is KIT.
The Kd is the constant that tells how readily two partners part at equilibrium. As for `Cc1ccc(C(=O)Nc2ccc(Nc3ccnc4cc(-c5ccccn5)ccc34)cc2O)cc1.Cl` [GW440146], the affinity, expressed as Kd, was 2.2 µM. In other words, the single-digit micromolar range. The same measure, in the same setting: for `CC(=O)Nc1nc2cnc(Nc3cc(NC(=O)c4cccc(CCC#N)c4)ccc3C)nc2s1` the value was above 10 µM; for `Cc1ccc(NC(=O)Nc2cccc(Cl)c2)cc1-c1ccc(C(=O)Nc2ccncc2)cc1` [GSK1398468], 0.18 µM; for `COC(=O)c1c(-c2ccccc2)c2cc(OC)ccc2c(=O)n1Cc1ccccc1`, 0.17 µM. Same read-out and setting: for `Cc1cccc(-c2nc(-c3ccc(S(C)(=O)=O)cc3)sc2-c2ccnc(NCCc3ccccc3)c2)c1` the value was 0.12 µM.

Turning to `CC(C)(C)c1ccc(C(=O)Nc2cn3cc(-c4cccnc4)ccc3n2)cc1`, the Kd came to 0.32 µM. This Kd lies about 2.7-fold higher than the previous one. For the compound `Cc1ccc(NC(=O)Nc2cccc(C(F)(F)F)c2)cc1` [GSK955403], the Kd is 0.24 µM. This Kd and that of the compound before are within 1.5-fold of each other. In turn, `COC(=O)c1c(-c2ccccc2)c2cc(C(=O)O)ccc2c(=O)n1Cc1ccccc1` gave a Kd of 0.1 µM. Still for that read-out and setting: for `Cc1ccc(NC(=O)Nc2cc(C(C)(C)C)nn2-c2ccccc2)cc1` [GSK1014915] the value was 0.26 µM. Still for that read-out and setting: for `Cn1ccc2ncnc(Oc3ccc(NC(=O)Nc4ccccc4)cc3)c21` the value was 0.0006 µM. The same measure, in the same setting: as for `O=C(Nc1ccccc1)Nc1cccc(Oc2ccc3nccn3n2)c1`, the figure is 0.00094 µM.

The subject of another assay is LCK.
`COc1cc2nccc(Nc3ccc(NC(=O)c4ccc(C)cc4)c(O)c3)c2cc1OC.Cl` [GW440132] returned a Kd of 0.56 µM.

In turn, `Cc1ccccc1-n1cnc2c(N)ncnc21` [SKF-97510] displayed a Kd above 10 µM.

Consider `Cc1ccc(C(=O)Nc2ccc(Nc3ccnc4cc(-c5ccccn5)ccc34)cc2O)cc1.Cl` [GW440146], for which the Kd stood at 0.26 µM. That is a sub-micromolar value.

The next assay relates to T1, LOK.
T1 construct: gene STK10
In turn, `Cc1nnc(-c2ccc3occ(-c4ccc(S(C)=O)cc4)c3c2)[nH]1` (stereo not drawn) registered a Kd above 10 µM. Still for that read-out and setting: as for `COc1cc2ncn(-c3cc(OCC4CCCO4)c(C(N)=O)s3)c2cc1OC` (stereo not drawn) [GSK204607], the figure is 0.1 µM; as for `Cn1ccc2ncnc(Oc3ccc(Nc4nc5ccccc5[nH]4)cc3)c21`, 0.2 µM; as for `Cn1ccc2ncnc(Oc3ccc(NC(=O)Nc4ccccc4)cc3)c21`, 0.28 µM.

For a further assay, the system named is LTK.
The compound `O=C1NC(=O)C(N2CCc3ccccc32)=C1c1ccccc1Cl` [SB-373598] came in with a Kd above 10 µM. On the same count and under the same terms, as for `Nc1ncnc2[nH]c(-c3ccccc3)nc12` [AH5015], the figure is above 10 µM; as for `O=C(O)COc1ncnc2cc(-c3ccc4[nH]ncc4c3)sc12`, above 10 µM.
